# In PubChem BioAssay (Tox21):
# Results filed as inconclusive are left out. Unmarked numbers belong to inactive results. Active and inactive are the calls of the source. Calls come from the whole dose curve; as a rule, active = well fitted cell-killing curve with a large enough effect in the repeat runs; inconclusive = weak or mixed curves; inactive = flat fitted curve, though single readings scatter.
# Assay: qHTS RealTime-Glo MT Cell Viability Assay in HepG2 cells - 16 hour (AID 1224885); note: nearly all actives have a fitted effect of over 50% in size
# Conditions: RealTime-Glo luminescence; series mostly up to 76.8 µM; activity change, negative = cytotoxic: at the top concentration
# Source text: U.S. Tox21 Program National Center for Advancing Translational Sciences [NCATS] NIH Chemical Genomics Center [NCGC] U.S. Environmental Protection Agency [EPA] National Institutes of Environmental Health Sciences [NIEHS] National Toxicology Program [NTP] U.S. Food and Drug Administration [FDA] Tox21 Assay Overview: Measure of cell viability is critical in the cell-base assay. Analysis of cell viability is necessary for the characterization of cell responses to cytotoxic drugs and environmental stress. A RealTime-Glo MT Cell Viability Assay to monitor cell viability in real time of continues cell culture during 40 hours of compound treatment was used to screen Tox21 10K library compounds in HepG2 cells. The RealTime-Glo MT Cell Viability Assay is a nonlytic, homogeneous, bioluminescent method to measure cell viability in real time using a simple, plate-based method. The assay involves adding NanoLuc luciferase and a cell-permeant prosubstrate to cells in culture. Viable cells reduce the proprietary prosubstrate to generate a substrate for NanoLuc luciferase. This substrate diffuses from cells into the surrounding culture medium, where it is rapidly used by the NanoLuc Enzyme to produce a luminescent signal. The signal correlates with the number of viable cells, making the assay well suited for cytotoxicity studies.
# Tox21 Assay Protocol Summary: The mixture of HepG2 cell suspension and reagents were dispensed at 600cells/6 ul/well in 1536-well tissue culture treated black solid bottom plates using a Multidrop dispenser. After the assay plates were incubated at a 37 C/5% CO2 incubator for 5 hours, 23 nL of compounds dissolved in DMSO, positive and negative controls was transferred to the assay plate by a pintool work station. The plates were incubated at 37 C for 40 hours. The luminescence intensity were measured at 0h, 8h, 16h, 24h, 32h and 40h time points using ViewLux plate reader during compound treatment.
# % is set by controls: 0 for no effect and ±100 for the full control effect.
Compound,"activity change, negative = cytotoxic",Potency
CC(=O)c1ccccc1O,1.78%,–
COc1ccc(CCN(C)CCCC(C#N)(c2cc(OC)c(OC)c(OC)c2)C(C)C)cc1OC (stereo not given),-13.4% [at 35.3 µM],–
O=[N+]([O-])c1ccc(F)cc1F,1.83%,–
CCOC(=O)Nc1ccc(NCc2ccc(F)cc2)nc1N,-9.16% [at 35.3 µM],–
COc1ccc2c(c1)c(CC(=O)OCC(=O)O)c(C)n2C(=O)c1ccc(Cl)cc1,3.45% [at 35.3 µM],–
O=C(c1ccccc1)C1CCCCC1,-11.7%,–
CCCCCCCCCCCCCCCCC,-3.11%,–
CCc1ccc(O)c(OC)c1,1.31%,–
Cc1sccc1Br,0.649% [at 35.3 µM],–
NC(=O)c1ccc(N)cc1,2.3%,–
O=C1CCCCCCCCCCCN1,–,inactive
CN1CC(=O)NC1=N,2.21% [at 35.3 µM],–
CC/C=C\CC/C=C/C(OCC)OCC,-0.273%,–
C[C@H](NC(CCc1ccccc1)C(=O)O)C(=O)N1CCC[C@H]1C(=O)O (stereo not given in full),1.9% [at 35.3 µM],–
Nc1cc(=O)[nH]c(N)n1,0.324% [at 35.3 µM],–
N=C(N)c1ccc2cc(OC(=O)c3ccc(N=C(N)N)cc3)ccc2c1,-2.13% [at 35.3 µM],–
Cc1ccc(Cl)cc1Cl,-1.64%,–
CCCCC/C=C\CCC=O,-0.853%,–
C/C=C(\C)C#N,-0.687%,–
CN(C)CCCNCCCN(C)C,2.35%,–

Compound,"activity change, negative = cytotoxic",Potency
CCCCOCCOCCOCCCC,-1.92%,–
CCOC(=O)c1ccc(C)cc1,2.51%,–
CCCCCSCCCCC,0.997%,–
Cc1ccc(=O)n(-c2ccccc2)c1,-0.532% [at 35.3 µM],–
OCCCC1CCCCC1,1.26%,–
NCCc1cnc[nH]1,1.69% [at 35.3 µM],–
O=S(O)CO,0.38%,–
CCCCNC(=O)NCCCC,4.87%,–
CN1CCC(=C2c3ccccc3CC(=O)c3sccc32)CC1,-4.28% [at 35.3 µM],–
c1ccc([C@H]2CN3CCSC3=N2)cc1,0.101% [at 35.3 µM],–
COCCc1ccc(OCC(O)CNC(C)C)cc1 (stereo not given),–,inactive
C[C@](N)(Cc1ccc(O)cc1)C(=O)O,-0.0046% [at 6.97 µM],–
OCCOc1ccc(OCCO)cc1,0.006%,–
Cc1cccc(C)c1NC(=O)C(C)N (stereo not given),2.25% [at 35.3 µM],–
Cc1nc2c([nH]1)c(=O)n(C)c(=O)n2Cc1ccco1,3.45% [at 35.3 µM],–
O=C1CCCN1C1CCCCC1,2.59%,–
CN1N=C(C(N)=O)CCC1=O,0.287% [at 35.3 µM],–
CCOC(=O)c1cccc(N)c1,3.09% [at 35.3 µM],–
CC(C)c1cc2c(cc1S(=O)(=O)O)[C@@]1(C)CCC[C@@](C)(C(=O)O)[C@@H]1CC2,4.21% [at 35.3 µM],–
CCOc1ccc(C(=O)OCCN(CC)CC)cc1,0.178% [at 35.3 µM],–
